Screening results as filed in PubChem.
Efflux pump inh: inhibitors of Candida efflux pumps in yeast, primary screen, S. cerevisiae, Nile Red, multiplex; S. cerevisiae Candida pump triplex; hit rate 0.44% among 330,000; inhibition, % at 10 µM;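 active = plate passing quality check with inhibition over a set limit, or well fluorescence over plate mean plus 4 SD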;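 also: Nile Red retained in pooled yeast measured as flow cytometry median fluorescence; 0% = buffer negative control and 100% = Enniatin B positive control; higher means more Nile Red kept so more efflux inhibition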
AHR activator: AHR activators, primary screen, cell-based, luminescence, luciferase reporter, human; hit rate 2.5% among 320,000; AID 2796, 2010; AHR-responsive luciferase reporter cells; Aryl hydrocarbon receptor (Homo sapiens), P35869; activation, % at 5 µM; in the data active = activation above about 47%;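 also: 0% = vehicle wells and 100% = reference agonist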
A1 inh: caspase 3/7 activation in MEF A1-2A-BIM cells, primary screen, A1 inhibitor project, cell-based, luminescence, HTS. Caspase-Glo 3/7 luminescence, 3 h; percent of clofoctol response, vehicle zero. caspase activation, % (concentration not given with the values). hit rate 0.066% among 330,000. AID 2462, 2010;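 active = over half of replicate activation scores above 10%, or exactly half above 10 with the replicate mean above 10; inconclusive = replicate mean below 10 yet half the replicates above 10; inactive = over half of replicates below 10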
SUMO Mot1 rescue: yeast Mot1-301 growth rescue at high temperature, primary screen, SUMOylation pathway inhibitor project, S. cerevisiae, ATP luminescence, 38.5C | S. cerevisiae Mot1-301 growth rescue; percent above DMSO median, 100 means doubled | growth rescue, % at 18.8 µM | hit rate 1% among 320,000 | AID 2716, 2010;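 active = every valid replicate shows activation above 250% relative to neutral control wells; inactive = the rest, any valid replicate at or below 250%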;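 also: OY570 slx delta 5 strain wells were the positive control but not used for scaling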
VLA-4 inh: inhibition in human VLA-4 binding assay, primary screen, VLA-4 allosteric modulator project, MLPCN library, flow cytometry, VLA-4 expressing cells | inhibition, % (about 7 µM as worked out from the volumes in the protocol) | AID 2557, 2010 | ligand binding flow cytometry | Integrin alpha-4 (Homo sapiens), P13612 | hit rate 0.2% among 330,000; in the data active = inhibition above about 50%
ALR H2O2 inh: inhibitors of human ALR sulfhydryl oxidase, primary screen, biochemical, H2O2 detection, HRP-luminol luminescence, single point | FAD-linked sulfhydryl oxidase ALR (Homo sapiens), P55789 | purified ALR, DTT oxidation | inhibition, % (no concentration beside the values) | hit rate 3.8% among 290,000 | AID 485317, 2010;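 active = mean replicate inhibition above about 79%, with every replicate also reaching it, limit read from the data; inconclusive = only one of the two criteria met; inactive = mean below limit and not every replicate reaching it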
Target sequence (P55789 whole entry, looked up): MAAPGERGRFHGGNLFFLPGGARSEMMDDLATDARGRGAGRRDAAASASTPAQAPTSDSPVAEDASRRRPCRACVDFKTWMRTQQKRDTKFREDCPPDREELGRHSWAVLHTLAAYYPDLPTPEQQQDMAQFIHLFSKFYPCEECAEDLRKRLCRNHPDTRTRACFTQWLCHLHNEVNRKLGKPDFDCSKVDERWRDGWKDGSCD
An asterisk follows results filed as active; i = inactive; ? = inconclusive; / = not tested or not shown. Compounds with a hit are over-represented: about 7.2% of the library has one in this group of screens.

SMILES | Efflux pump inh | AHR activator | A1 inh | SUMO Mot1 rescue | VLA-4 inh | ALR H2O2 inh
CC(=O)NS(=O)(=O)c1ccc(N=c2ssc3c2-c2ccc(C)cc2NC3(C)C)cc1 | 0 | 3 | 0 | 275 | 13 | 100*
COc1ccc(/C=C/CN2CCCC(CCC(=O)NCc3ccc(F)c(F)c3)C2)cc1 (stereo not given) | 0 | 0 | 0 | -1 | 10 | -2
CC(C)CN(C(=O)c1cc(Cl)nc2ccccc12)c1c(N)n(Cc2ccccc2)c(=O)[nH]c1=O | 0 | 0 | 0 | -6 | -8 | -9
C[C@H](NC(=O)c1[nH]cnc1C(=O)Nc1ccccc1)c1ccccc1 | 0 | 9 | 0 | -8 | 25 | -5
O=C(NC1CCCCC1)C(c1ccccc1)N1CCc2ccccc21 (stereo not given) | 0 | 0 | -1 | 11 | 0 | 98*
COc1ccc(N2CCN(C(=O)CCNC(=O)Cn3ccc4ccccc4c3=O)CC2)cc1 | 0 | 0 | 0 | 19 | 0 | 85*
Cc1ccc(NC(=O)CSc2nc3ccc(Nc4nc(N5CCOCC5)nc(N5CCOCC5)n4)cc3s2)cc1 | 0 | / | 10* | 3 | -1 | -5
O=C(Nc1ccccc1N1CCCC1)c1ccccc1Cl | 0 | 6 | 0 | 0 | 8 | 99*
O=C(Cc1ccccc1)Nc1nnc(-c2cccs2)s1 | 0 | 69* | 0 | 13 | -2 | -6
Nc1nc2c(-c3ccc(Br)cc3)nnn2c2ccccc12 | 0 | 54* | -3 | 1 | 3 | -1
CC(=O)[C@H]1[C@H](c2cccc(Cl)c2)C(C#N)(C#N)[C@@H]2c3ccccc3C=CN21 | 0 | 101* | 0 | 31 | -129 | -18
Cc1[nH]n(-c2ccccc2)c(=O)c1N=Nc1cccc(Cl)c1 | 0 | 58* | 0 | -10 | 11 | -1
O=C1CC(Nc2ccc(N3CCOCC3)cc2)C(=O)N1C1CCCCC1 (stereo not given) | 0 | 6 | 3 | 2 | 21 | 99*
S=C(Nc1cccc(Cl)c1Cl)Nn1cnnc1 | 0 | 5 | 0 | 74 | 3 | -5
COC(=O)c1scc(C)c1N1C(=O)c2ccccc2C1=O | 0 | 5 | 0 | -8 | 0 | -4
NC(=O)c1cc(N)ccc1N1CCCCC1 | 0 | 1 | 0 | 38 | 5 | 99*
O=C(Cc1ccccc1)Nc1ccccc1Sc1ccccc1 | 0 | -1 | 0 | 6 | 4 | -7
COc1ccc(OC)c(S(=O)(=O)N2CCCC(C(=O)N3CCOCC3)C2)c1 (stereo not given) | 0 | 2 | 0 | -26 | 17 | -1
O=C(NN=C1CCCCC1)c1ccccc1-n1cccc1 | 0 | 48* | 0 | -9 | 8 | 11
Cc1ccc2c(c1)c(CC(=O)Nc1ccc(F)cc1)c(C(=O)O)n2C | 0 | 6 | 1 | -5 | 4 | 4
O=C(CNc1ccc2ccccc2c1)NNC1=NCCC1 | 0 | 9 | 0 | -11 | 12 | 84*
CCOC(=O)Cc1csc(NC(=O)CSc2nc(-c3ccccc3)c(C#N)c(=O)[nH]2)n1 | 0 | 0 | 0 | 1 | -10 | 98*
COc1cccc2sc(Nc3nc(-c4ccccn4)cs3)nc12 | 0 | 39 | -2 | 8 | -26 | -11
O=C(Nc1ccc(F)cc1)Nc1csc2ccccc12 | 0 | 75* | 3 | 34 | 15 | -2
O=C(NC(=S)N1CCN(c2ccc(O)cc2)CC1)c1ccco1 | 0 | -2 | 0 | -7 | -7 | 99*
SMILES | Efflux pump inh | AHR activator | A1 inh | SUMO Mot1 rescue | VLA-4 inh | ALR H2O2 inh
C=CCOc1cccc(C(=O)N(C)C2CCCN(Cc3ccccc3F)C2)c1 (stereo not given) | 0 | -1 | 0 | -11 | -5 | /
Cc1ccc(C)c(NC(=S)NC(NC(=O)Cc2cccc3ccccc23)C(Cl)(Cl)Cl)c1 (stereo not given) | 0 | 2 | 12* | -3 | -6 | 0
COc1ccc2[nH]c(=O)c(CN(C)C(=O)c3cccs3)cc2c1 | 0 | 4 | 0 | 5 | 8 | -19
CCn1cnc2c(Nc3cccc(Cl)c3)nc(C#N)nc21 | 0 | 22 | 0 | 25 | 26 | 8
COCC(=O)N1CCC(Oc2ccc(C(=O)NC(C)c3nccs3)cc2)CC1 (stereo not given) | 0 | -5 | 0 | 109 | 5 | 0
COC(=O)c1ccc(-n2cc(-c3ccc(OC)cc3)[nH]c2=S)cc1 | 0 | 0 | 0 | 0 | -21 | 88*
O=C(Nc1ccc(Nc2ccccc2)cc1)c1ccc(Br)cc1 | 0 | -6 | -1 | -13 | 27 | -1
Cc1ccc(S(=O)(=O)N(C)c2ccc(OC(=O)c3cc(=O)[nH]c4ccccc34)cc2)cc1 | 1 | 6 | / | / | 5 | /
O=C(N/N=C/c1ccncc1)c1ccc(COc2cccc3cccnc23)cc1 | 0 | 9 | 1 | / | 7 | -20
COc1ccc(C(=O)C[n+]2ccc3ccccc3c2C)cc1 | 0 | 59* | 0 | 406 | 18 | -7
CSc1ccc(S(=O)(=O)Nc2ccc(S(=O)(=O)Nc3ccc(C)cc3)cc2)cc1 | 0 | 3 | 1 | -20 | 5 | -1
COc1ccc(N=C2SC(CC(=O)Nc3ccccc3)C(=O)N2CCc2ccccn2)cc1 (stereo not given) | 0 | 2 | 0 | 356* | -12 | -2
O=C(O)C1CCN(c2ccc(S(=O)(=O)N3CCC(C(=O)O)CC3)cc2[N+](=O)[O-])CC1 | 1 | 6 | -1 | -13 | -16 | 0
COc1ccc(CCNC(=O)C(=O)NCCOc2ccccc2)cc1OC | 0 | 1 | 0 | 25 | -2 | -39
NS(=O)(=O)c1cccc(NS(=O)(=O)c2ccc(/C=C/C(=O)OCC(=O)c3ccccc3)cc2)c1 | 0 | 2 | 0 | 8 | 14 | /
O=C(COC(=O)C1(c2ccccc2F)CCCC1)NC1CCS(=O)(=O)C1 (stereo not given) | 0 | 2 | 0 | 298* | 12 | -32
O=C(COc1ccc(-n2cnnn2)cc1)Nc1ccc(F)cc1 | 0 | -2 | 0 | -16 | -3 | -3
O=Cc1ccc(-c2ccccc2C(=O)O)o1 | 0 | -1 | -1 | -17 | -4 | -5
CCOC(=O)N1CCN(c2c(NCCCN(C)c3ccccc3)c(=O)c2=O)CC1 | 0 | 9 | 0 | 4 | -8 | 99*
COc1cccc(C(=O)NCc2ccc3c(c2)OCO3)c1OC | 0 | / | 1 | -6 | -2 | -23
O=C(CSC1=NCCN1)C1COc2ccccc2O1 (stereo not given) | 0 | 1 | 0 | -2 | 6 | 93*
Cc1cccnc1NC(=O)c1sc2ccccc2c1Cl | 2 | 69* | -1 | 0 | -1 | 0
CCN(CC)CCCn1c2c(c(SCC(=O)Nc3ccc4c(c3)OCO4)nc1=O)CCC2 | 0 | 1 | -1 | -15 | 7 | 96*
CCC1CCCCN1CCCNC(=O)CSc1nc2nc(C)c(Cc3ccc(C)cc3)c(C)n2n1 (stereo not given) | 0 | -2 | 0 | -2 | -4 | -4
